From PubChem BioAssay
Calls of active or inactive are those of the source.

Assays:
[1] = binders of probe aFSTL3 on microarray, primary screen, stem cell growth factor project, biochemical, small-molecule microarray, fluorescence 635/667 (AID 1064); conditions: higher = more signal;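 note: measures binding of the biotinylated anti-FSTL3 antibody to printed compounds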
[2] = binders from COS7 lysate, DM2A8 probe, primary screen, torsin A project, cell lysate, small-molecule microarray, fluorescence 635/667 (AID 1065); conditions: higher = more signal, COS7 lysate expressing mutant human TOR1A
[3] = binders of probe aFGF2 on microarray, primary screen, stem cell growth factor project, biochemical, small-molecule microarray, fluorescence 635/667 (AID 1067); conditions: higher = more signal;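 note: measures binding of biotinylated aFGF2 protein to printed compounds on slides; z-score merges feature fluorescence and signal-to-noise across triplicate slides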
[4] = binders of probe aFGF10 on microarray, primary screen, stem cell growth factor project, biochemical, small-molecule microarray, fluorescence 635/667 (AID 1071); conditions: higher = more signal;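 note: score merges 667 nm spot intensity and signal to noise from triplicate slides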
[5] = target: Neurogenic locus notch homolog protein 2 (Homo sapiens) (UniProt Q04721); assay: Notch2 binders on small-molecule microarrays, primary screen, biochemical, small-molecule microarray, 635 nm fluorescence, stem cell growth factors (AID 1073); conditions: Notch2 binding, higher = more signal
[6] = target: Pro-neuregulin-1, membrane-bound isoform (Homo sapiens) (UniProt Q02297); assay: NRG1 binders on small-molecule microarrays, primary screen, psychiatric disease protein project, biochemical, small-molecule microarray, fluorescence 635/667 (AID 1075); conditions: NRG1 binding, 635 nm fluorescence, higher = more signal;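 note: score combines 667 nm spot fluorescence with signal to noise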
[7] = tested on: Neuregulin-1 EGF-like domain; assay: binders of neuregulin-1 EGF-like domain, primary screen, biochemical, small-molecule microarray, 635 nm fluorescence (AID 1081); conditions: small-molecule microarray binding, higher = more signal;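 note: binding of the protein to compounds printed on small-molecule microarray slides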
[8] = FRG1 promoter luciferase signal modulators, primary screen, FRG1 inhibition for FSHD, cell-based, C2C12 myotubes, firefly/Renilla luciferase, luminescence (AID 1084); conditions: higher = more signal, called active from +8 up or from −8 down
[9] = binders of probe aFST on microarray, primary screen, stem cell growth factor project, biochemical, small-molecule microarray, fluorescence 635/667 (AID 1086); conditions: higher = more signal;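 note: score merges 667 nm fluorescence with signal-to-noise of each printed compound spot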
[10] = binders of probe aHhip on microarray, primary screen, stem cell growth factor project, biochemical, small-molecule microarray, fluorescence 635/667 (AID 1087); conditions: higher = more signal;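 note: score merges spot fluorescence at 667nm with spot signal to noise ratio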
[11] = tested on: PRMT1 (protein arginine N-methyltransferase 1); assay: PRMT1 binders on small-molecule microarrays, primary screen, biochemical, small-molecule microarray, 635 nm fluorescence (AID 1088); conditions: small-molecule microarray binding, higher = more signal;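 note: binding of Prmt1 protein to compounds spotted on small-molecule microarray slides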
[12] = yeast growth modulation, basal conditions, primary screen, YJM789 clinical isolate, OD600, 24 h (AID 1089);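 note: growth of clinical yeast isolate S. cerevisiae YJM 789 seeded 1000 cells per well; test concentration not given here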; conditions: S. cerevisiae YJM789 growth, higher = more signal, called active from +8 up or from −8 down
[13] = fission yeast growth modulation, primary screen, strain 972, OD600, 24 h, no modulator (AID 1090);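 note: basal condition with compound alone and no growth modifier present; test concentration not given here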; conditions: S. pombe 972 growth, higher = more signal, called active from +8 up or from −8 down
[14] = S. cerevisiae growth modulation with rapamycin, primary screen, strain BY4716, OD600, 96 h (AID 1091); conditions: higher = more signal, called active from +8 up or from −8 down; note: test concentration not given here
[15] = target: Torsin-1A-interacting protein 2 (Homo sapiens) (UniProt Q8NFQ8); assay: LULL1 binders on small-molecule microarray, primary screen, cell lysate, human LULL1 lysate, 635/667 nm fluorescence (AID 1092); conditions: hLULL1 lysate binding, 635 nm fluorescence, higher = more signal;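 note: probe is lysate of COS7 cells overexpressing human LULL1; score merges per-feature 667 nm fluorescence with signal-to-noise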
[16] = E. coli growth modulation, two-sided OD650, primary screen, E. coli filamentation project, strain DRC41, 24 h (AID 1093); conditions: OD650, 24 h, higher = more signal, called active from +8 up or from −8 down;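 note: MC1000 strain lacking acrAB efflux and sulA so SOS filamentation is blocked; test concentration not given here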
[17] = small-molecule microarray binders of probe aLefty2, primary screen, biochemical, biotinylated probe, 635/667 nm fluorescence (AID 1094); conditions: higher = more signal;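 note: score merges spot fluorescence near 667 nm with spot signal-to-noise ratio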
[18] = tested on: Noggin (protein binding on small-molecule microarray); assay: Noggin binders on small-molecule microarray, primary screen, biochemical, 635/667 nm fluorescence (AID 1095); conditions: 635 nm fluorescence, higher = more signal;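 note: score merges 667 nm feature fluorescence with signal to noise over triplicate slides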
[19] = target: Neurogenic locus notch homolog protein 3 (Homo sapiens) (UniProt Q9UM47); assay: NOTCH3 binders on small-molecule microarray, primary screen, biochemical, 635/667 nm fluorescence (AID 1096); conditions: NOTCH3 binding, 635 nm fluorescence, higher = more signal
[20] = small-molecule microarray binders of probe aEGFR, primary screen, biochemical, biotinylated probe, 635/667 nm fluorescence (AID 1097); conditions: higher = more signal;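 note: probe is a biotinylated anti-EGFR antibody binding compounds printed on slides; score combines fluorescence near 667 nm and signal to noise of each spot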

Sequence of Neurogenic locus notch homolog protein 3 (Homo sapiens) (Q9UM47 whole entry, looked up): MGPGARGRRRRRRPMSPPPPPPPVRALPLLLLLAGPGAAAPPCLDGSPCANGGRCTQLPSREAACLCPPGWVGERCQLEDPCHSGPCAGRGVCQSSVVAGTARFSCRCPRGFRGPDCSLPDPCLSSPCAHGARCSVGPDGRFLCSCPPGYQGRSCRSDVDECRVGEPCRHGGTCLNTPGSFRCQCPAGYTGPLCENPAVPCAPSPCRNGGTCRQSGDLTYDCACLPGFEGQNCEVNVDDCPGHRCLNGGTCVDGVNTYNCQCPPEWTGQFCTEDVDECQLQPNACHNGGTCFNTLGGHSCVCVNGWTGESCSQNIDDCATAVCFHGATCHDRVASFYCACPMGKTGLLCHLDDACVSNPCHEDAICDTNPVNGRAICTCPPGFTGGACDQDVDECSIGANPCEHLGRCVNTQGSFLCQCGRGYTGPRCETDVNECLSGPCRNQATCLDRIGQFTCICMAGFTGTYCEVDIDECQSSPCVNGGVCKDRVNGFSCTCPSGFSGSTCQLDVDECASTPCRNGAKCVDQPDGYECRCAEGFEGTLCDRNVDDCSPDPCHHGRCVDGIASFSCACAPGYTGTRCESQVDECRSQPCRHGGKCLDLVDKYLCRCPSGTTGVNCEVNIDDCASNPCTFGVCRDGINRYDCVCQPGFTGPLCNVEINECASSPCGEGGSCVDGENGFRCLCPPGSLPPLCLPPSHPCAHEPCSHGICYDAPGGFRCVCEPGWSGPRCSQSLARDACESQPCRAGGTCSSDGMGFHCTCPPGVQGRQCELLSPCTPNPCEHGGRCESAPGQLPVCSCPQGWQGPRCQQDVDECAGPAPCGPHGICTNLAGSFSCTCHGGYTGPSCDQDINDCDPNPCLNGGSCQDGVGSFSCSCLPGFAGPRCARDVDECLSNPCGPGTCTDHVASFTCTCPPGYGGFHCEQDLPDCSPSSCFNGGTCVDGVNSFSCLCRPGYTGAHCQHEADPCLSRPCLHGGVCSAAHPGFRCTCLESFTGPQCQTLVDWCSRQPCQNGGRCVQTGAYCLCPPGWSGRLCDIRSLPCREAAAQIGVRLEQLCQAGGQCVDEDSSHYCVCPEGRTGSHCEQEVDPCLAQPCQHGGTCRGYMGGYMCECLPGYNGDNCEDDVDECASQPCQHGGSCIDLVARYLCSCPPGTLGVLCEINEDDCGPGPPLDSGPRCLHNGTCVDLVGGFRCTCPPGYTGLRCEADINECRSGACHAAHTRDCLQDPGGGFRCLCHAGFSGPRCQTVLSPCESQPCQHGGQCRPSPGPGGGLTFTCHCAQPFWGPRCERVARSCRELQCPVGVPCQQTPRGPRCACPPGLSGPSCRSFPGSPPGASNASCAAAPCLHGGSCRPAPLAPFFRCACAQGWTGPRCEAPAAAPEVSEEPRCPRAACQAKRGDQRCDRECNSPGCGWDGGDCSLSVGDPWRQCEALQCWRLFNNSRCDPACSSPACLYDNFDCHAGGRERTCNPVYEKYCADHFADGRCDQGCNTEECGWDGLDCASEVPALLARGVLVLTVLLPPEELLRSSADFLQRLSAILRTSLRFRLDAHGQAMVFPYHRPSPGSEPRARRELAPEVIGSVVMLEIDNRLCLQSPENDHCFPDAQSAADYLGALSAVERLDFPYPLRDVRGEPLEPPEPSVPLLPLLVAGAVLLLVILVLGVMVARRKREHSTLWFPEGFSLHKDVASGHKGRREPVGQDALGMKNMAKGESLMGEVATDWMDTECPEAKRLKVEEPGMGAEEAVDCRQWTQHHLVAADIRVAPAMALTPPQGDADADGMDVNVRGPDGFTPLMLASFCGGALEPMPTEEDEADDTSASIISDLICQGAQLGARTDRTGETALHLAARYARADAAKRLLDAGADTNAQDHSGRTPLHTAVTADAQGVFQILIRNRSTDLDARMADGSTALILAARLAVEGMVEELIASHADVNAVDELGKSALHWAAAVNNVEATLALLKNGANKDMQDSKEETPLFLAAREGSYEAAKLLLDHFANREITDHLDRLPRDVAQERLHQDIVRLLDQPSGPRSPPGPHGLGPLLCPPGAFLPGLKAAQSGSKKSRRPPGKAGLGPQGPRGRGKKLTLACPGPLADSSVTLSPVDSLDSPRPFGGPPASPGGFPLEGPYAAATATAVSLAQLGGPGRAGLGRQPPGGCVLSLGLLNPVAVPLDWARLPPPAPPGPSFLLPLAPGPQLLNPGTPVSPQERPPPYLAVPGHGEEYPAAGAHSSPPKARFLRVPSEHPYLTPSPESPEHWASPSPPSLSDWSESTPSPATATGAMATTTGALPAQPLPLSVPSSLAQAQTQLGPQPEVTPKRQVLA
Sequence of Pro-neuregulin-1, membrane-bound isoform (Homo sapiens) (Q02297 whole entry, looked up, the tested form may be a part, canonical isoform): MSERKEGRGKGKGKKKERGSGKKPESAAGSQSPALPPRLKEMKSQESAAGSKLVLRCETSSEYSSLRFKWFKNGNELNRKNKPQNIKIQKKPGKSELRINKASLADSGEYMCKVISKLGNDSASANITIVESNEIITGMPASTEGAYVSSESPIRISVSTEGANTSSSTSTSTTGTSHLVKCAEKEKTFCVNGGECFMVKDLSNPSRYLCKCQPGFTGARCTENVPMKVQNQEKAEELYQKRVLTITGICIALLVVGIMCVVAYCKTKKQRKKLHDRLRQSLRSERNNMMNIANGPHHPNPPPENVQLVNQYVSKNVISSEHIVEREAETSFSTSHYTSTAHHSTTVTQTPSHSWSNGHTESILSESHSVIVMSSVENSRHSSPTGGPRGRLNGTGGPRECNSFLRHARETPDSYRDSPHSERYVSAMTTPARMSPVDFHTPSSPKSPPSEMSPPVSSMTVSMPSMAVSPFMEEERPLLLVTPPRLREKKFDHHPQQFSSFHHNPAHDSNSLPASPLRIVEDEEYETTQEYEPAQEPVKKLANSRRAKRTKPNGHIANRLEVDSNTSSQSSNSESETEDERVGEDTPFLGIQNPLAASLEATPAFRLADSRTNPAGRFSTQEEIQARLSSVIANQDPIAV
Sequence of Torsin-1A-interacting protein 2 (Homo sapiens) (Q8NFQ8 whole entry, looked up): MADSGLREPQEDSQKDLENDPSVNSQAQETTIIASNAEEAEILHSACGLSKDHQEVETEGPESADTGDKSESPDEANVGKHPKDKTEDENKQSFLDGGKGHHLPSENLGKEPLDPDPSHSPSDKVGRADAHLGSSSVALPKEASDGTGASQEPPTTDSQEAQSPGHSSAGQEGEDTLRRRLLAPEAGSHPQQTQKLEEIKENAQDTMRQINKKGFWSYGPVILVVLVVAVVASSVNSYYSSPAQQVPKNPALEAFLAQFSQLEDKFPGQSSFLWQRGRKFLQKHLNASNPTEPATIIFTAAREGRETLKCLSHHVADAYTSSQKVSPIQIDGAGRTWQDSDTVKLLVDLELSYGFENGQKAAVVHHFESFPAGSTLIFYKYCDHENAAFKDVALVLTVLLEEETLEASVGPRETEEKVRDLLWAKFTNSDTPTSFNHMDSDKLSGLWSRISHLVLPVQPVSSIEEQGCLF

SMILES	composite z-score [1]	composite z-score [2]	composite z-score [3]	composite z-score [4]	composite z-score [5]	composite z-score [6]	composite z-score [7]	z-score [8]	composite z-score [9]	composite z-score [10]	composite z-score [11]	z-score [12]	z-score [13]	z-score [14]	composite z-score [15]	z-score [16]	composite z-score [17]	composite z-score [18]	composite z-score [19]	composite z-score [20]
O=C1C2C=CC(C(O)C#Cc3ccccc3)N(Nc3ccccc3)C2C(=O)N1c1ccccc1 (stereo not given)	0.532	-0.17	-0.0316	0.208	1.46	1.74	1.24	0.818 (inactive)	0.246	-0.226	0.398	0.132 (inactive)	-0.0141 (inactive)	0.104 (inactive)	2.95	-0.389 (inactive)	0.217	-0.418	0.314	-0.108
COc1cccc([C@H]2N[C@H](C(=O)O)CC[C@@H]2C)c1	-0.356	0.0291	-0.0885	-0.42	0.238	-0.0739	-0.212	-0.0831 (inactive)	0.425	-0.127	-0.158	-0.535 (inactive)	-0.823 (inactive)	0.48 (inactive)	0.0605	0.395 (inactive)	-0.23	0.002	0.202	-0.139
C=CCC(OC(C)=O)[C@@H]1[C@@H](N(Cc2ccc(-c3ccccc3)cc2)C(=O)c2ccc(-c3ccccc3)cc2)c2cc(OCCCO)ccc2N1C(=O)Cc1ccc(OC)cc1 (stereo not given in full)	-0.28	0.354	-0.0676	0.27	-0.142	0.0866	-0.261	0.826 (inactive)	0.391	-0.189	-0.22	-0.809 (inactive)	0.202 (inactive)	-0.253 (inactive)	0.669	-0.685 (inactive)	-0.0096	-0.0508	-0.0122	-0.0994
CCCC=C(CCC)[C@@H](NS(=O)(=O)c1ccc(-c2ccccc2)cc1)c1ccc(C(=O)OC)cc1	0.184	-0.337	-0.0363	-0.198	0.268	-0.33	-0.656	1.55 (inactive)	-0.212	-0.0994	0.266	0.282 (inactive)	-1.51 (inactive)	0.284 (inactive)	1.76	-1.9 (inactive)	-0.119	-0.666	-0.616	-0.059
COc1cccc([C@@H]2[C@@H](C)CC[C@H]3C(=O)N4[C@H](c5cccc(OC)c5)[C@@H](C)CC[C@H]4C(=O)N23)c1	-0.197	0.683	-0.0355	0.483	1.01	0.25	0.285	-1.21 (inactive)	0.0794	-0.0994	0.606	-2.34 (inactive)	-1.46 (inactive)	-0.616 (inactive)	0.474	0.368 (inactive)	-0.138	0.603	1.05	-0.0082
CCc1cccc(NC(=O)O[C@H]2[C@H](OC(=O)Nc3ccccc3)[C@@H](OC(=O)Nc3ccccc3)[C@@H](OC)O[C@@H]2CO)c1	-0.0679	0.624	0.216	1.17	1.08	1.76	1.39	0.825 (inactive)	0.891	-0.0831	1.54	1.77 (inactive)	2.57 (inactive)	1.97 (inactive)	3.25	-0.0576 (inactive)	-0.142	1.81	1.06	-0.0549
Cc1ccc(S[C@]2(C(=O)NC3CC3)CC(=O)N(Cc3cc(C(F)(F)F)cc(C(F)(F)F)c3)[C@@H]2c2ccc(CO)cc2)cc1	-0.293	0.0772	-0.138	0.138	0.1	0.522	1.24	-0.799 (inactive)	0.0733	-0.295	1.55	-1.18 (inactive)	-1.51 (inactive)	-2.53 (inactive)	2.27	-0.83 (inactive)	-0.213	0.756	0.58	-0.0772
C[C@@H]1CC[C@H]2C(=O)N3CCC[C@H]3C(=O)N2[C@H]1c1ccc(Br)cc1	-0.162	0.0769	-0.11	-0.121	-0.829	-0.267	0.0421	-0.228 (inactive)	-0.0423	0.0274	-0.455	0.233 (inactive)	-0.228 (inactive)	-0.0146 (inactive)	0.178	0.784 (inactive)	-0.207	0.49	-0.383	-0.166
CN1CCC(CCCO)=CC1C1CC1 (stereo not given)	-0.389	1.39	-0.199	-0.856	-1.13	-0.345	0.743	-0.901 (inactive)	-0.287	-0.251	0.608	-0.477 (inactive)	-0.851 (inactive)	-0.761 (inactive)	-0.463	1.08 (inactive)	-0.308	0.724	0.0618	-0.104
C[C@H]1COC(=O)[C@H](Cc2ccccc2)NC(=O)[C@@H](C)COC(=O)[C@H](Cc2ccccc2)NC1=O	-0.275	0.381	-0.136	0.718	0.694	0.815	1.11	-1.06 (inactive)	0.0531	-0.0994	1.57	-0.743 (inactive)	-1.27 (inactive)	-0.278 (inactive)	1.92	-0.208 (inactive)	-0.243	0.996	1.13	-0.0781
